Test results from PubChem BioAssay (EPA / NIEHS).
The source made the active and inactive calls. The calls were made as follows: active = hit-call score of the fitted dose curve at least 0.9, where 1 is the maximum; inactive = score below 0.9.

What was measured:
[1] = read-out: Human Leukocyte Antigen - DR isotype (HLADR), HLA-DRA (gene 3122); assay: BSK_BE3C_HLADR: BioMAP Diversity Plus: BE3C Assay for Human Leukocyte Antigen - DR isotype (HLADR) Biomarker Activity (AID 2283032); details: primary human bronchial epithelial cells; actives raise or lower the signal
How it was run: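 Human primary bronchial epithelial cells (BE3C system) exposed to compound for 24 hours; cell-surface HLA-DR measured by ELISA, fitted bidirectionally relative to DMSO. Total protein by SRB in parallel cultures tracked cytotoxicity.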

[2] = read-out: Vascular cell adhesion molecule 1 (VCAM1), VCAM1 (gene 7412); assay: BSK_4H_VCAM1: BioMAP Diversity Plus: 4H Assay for Vascular cell adhesion molecule 1 (VCAM1) Biomarker Activity (AID 2283033); details: primary human endothelial cells (HUVEC); actives raise or lower the signal
How it was run: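 Primary human umbilical vein endothelial cells, 4H stimulation system, treated for 24 h; cell-surface VCAM-1 quantified by ELISA. Bidirectional fitting against DMSO; cytotoxicity tracked by SRB total-protein staining in parallel cultures.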

[3] = read-out: Interferon-gamma inducible Protein 10 (IP10), CXCL10 (gene 3627); assay: BSK_BE3C_IP10: BioMAP Diversity Plus: BE3C Assay for Interferon-gamma inducible Protein 10 (IP10) Biomarker Activity (AID 2283034); details: primary human bronchial epithelial cells; actives raise or lower the signal
How it was run: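 Primary human bronchial epithelial cells, with IP-10 measured by ELISA 24 hours after chemical dosing. Bidirectional fit against DMSO; cytotoxicity checked by SRB total protein staining in parallel cultures.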

[4] = read-out: Monokine induced gamma interferon (MIG), CXCL9 (gene 4283); assay: BSK_BE3C_MIG: BioMAP Diversity Plus: BE3C Assay for Monokine induced gamma interferon (MIG) Biomarker Activity (AID 2283035); details: primary human bronchial epithelial cells; actives raise or lower the signal
How it was run: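 ELISA read-out of MIG in human lung bronchial epithelial primary cultures, 24 h post-dosing. Bidirectional curve fit vs DMSO baseline.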

[5] = read-out: Transforming growth factor beta 1 (TGFb1), TGFB1 (gene 7040); assay: BSK_BE3C_TGFb1: BioMAP Diversity Plus: BE3C Assay for Transforming growth factor beta 1 (TGFb1) Biomarker Activity (AID 2283036); details: primary human bronchial epithelial cells; actives raise or lower the signal
How it was run: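 Primary human bronchial epithelial cells dosed with chemical; TGF-b1 measured by ELISA 24 h after dosing. Bidirectional curve fitting against DMSO negative control; SRB total-protein staining in parallel cultures gauged cytotoxicity.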

[6] = read-out: Plasminogen activator inhibitor-1 (PAI1), SERPINE1 (gene 5054); assay: BSK_BE3C_PAI1: BioMAP Diversity Plus: BE3C Assay for Plasminogen activator inhibitor-1 (PAI1) Biomarker Activity (AID 2283037); details: primary human bronchial epithelial cells; actives raise or lower the signal
How it was run: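 Primary human bronchial epithelial cells (BE3C system) exposed 24 h; PAI-1 quantified by ELISA. Parallel sulforhodamine B staining of total protein flags cytotoxicity. Bidirectional fit versus DMSO.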

[7] = read-out: urokinase plasminogen activator (uPA), PLAU (gene 5328); assay: BSK_BE3C_uPA: BioMAP Diversity Plus: BE3C Assay for urokinase plasminogen activator (uPA) Biomarker Activity (AID 2283038); details: primary human bronchial epithelial cells; actives raise or lower the signal
How it was run: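 Primary human bronchial epithelial cells, uPA measured by ELISA 24 h after dosing. Bidirectional change relative to DMSO; cytotoxicity checked in parallel cultures by sulforhodamine B total-protein staining.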

[8] = read-out: Urokinase-type plasminogen activator receptor (uPAR), PLAUR (gene 5329); assay: BSK_BE3C_uPAR: BioMAP Diversity Plus: BE3C Assay for Urokinase-type plasminogen activator receptor (uPAR) Biomarker Activity (AID 2283039); details: primary human bronchial epithelial cells; actives raise or lower the signal
How it was run: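 Primary human bronchial epithelial cells dosed for 24 h; uPAR quantified by ELISA with bidirectional fitting against DMSO. Overt cytotoxicity assessed in parallel cultures by SRB total-protein staining (0.1% SRB, 560 nm).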

[9] = read-out: Interleukin-6 (IL6), IL6 (gene 3569); assay: BSK_CASM3C_IL6: BioMAP Diversity Plus: CASM3C Assay for Interleukin-6 (IL6) Biomarker Activity for (AID 2283040); details: primary human coronary artery smooth muscle cells; actives raise or lower the signal
[10] = read-out: Interleukin-8 (IL8), CXCL8 (gene 3576); assay: BSK_CASM3C_IL8: BioMAP Diversity Plus: CASM3C Assay for Interleukin-8 (IL8) Biomarker Activity (AID 2283042); details: primary human coronary artery smooth muscle cells; actives raise or lower the signal;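 also: IL-8 protein level quantified by ELISA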
[11] = read-out: Human Leukocyte Antigen - DR isotype (HLADR), HLA-DRA (gene 3122); assay: BSK_CASM3C_HLADR: BioMAP Diversity Plus: CASM3C Assay for Human Leukocyte Antigen - DR isotype (HLADR) Biomarker Activity (AID 2283043); details: primary human coronary artery smooth muscle cells; actives raise or lower the signal;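 also: cell-surface HLA-DR protein level quantified by ELISA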
[12] = read-out: Macrophage colony-stimulating factor (MCSF), CSF1 (gene 1435); assay: BSK_CASM3C_MCSF: BioMAP Diversity Plus: CASM3C Assay for Macrophage colony-stimulating factor (MCSF) Biomarker Activity (AID 2283044); details: primary human coronary artery smooth muscle cells; actives raise or lower the signal;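 also: M-CSF protein amount quantified by ELISA after 24 h exposure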
[13] = read-out: Low-density lipoprotein receptor (LDLR), LDLR (gene 3949); assay: BSK_CASM3C_LDLR: BioMAP Diversity Plus: CASM3C Assay for Low-density lipoprotein receptor (LDLR) Biomarker Activity (AID 2283045); details: primary human coronary artery smooth muscle cells; actives raise or lower the signal;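 also: LDLR protein level on the cell surface quantified by ELISA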
[14] = read-out: Monocyte Chemoattractant Protein-1 (MCP1), CCL2 (gene 6347); assay: BSK_CASM3C_MCP1: BioMAP Diversity Plus: CASM3C Assay for Monocyte Chemoattractant Protein-1 (MCP1) Biomarker Activity (AID 2283046); details: primary human coronary artery smooth muscle cells; actives raise or lower the signal;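 also: MCP-1 level quantified by ELISA 24 h after dosing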
[15] = BSK_CASM3C_Proliferation: Cell Proliferation Assessment in the BioMAP Diversity Plus: CASM3C Assay (AID 2283047); details: primary human coronary artery smooth muscle cells;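 also: sulforhodamine B total protein stain as relative cell number at 560 nm; sub-confluent cells exposed 48 h before staining; fitted both ways against DMSO so gain or loss of cell number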
[16] = read-out: Monokine induced gamma interferon (MIG), CXCL9 (gene 4283); assay: BSK_CASM3C_MIG: BioMAP Diversity Plus: CASM3C Assay for Monokine induced gamma interferon (MIG) Biomarker Activity (AID 2283048); details: primary human coronary artery smooth muscle cells; actives raise or lower the signal;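 also: MIG protein level measured by ELISA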
[17] = read-out: serum amyloid A (SAA), SAA1 (gene 6288); assay: BSK_CASM3C_SAA: BioMAP Diversity Plus: CASM3C Assay for serum amyloid A (SAA) Biomarker Activity (AID 2283049); details: primary human coronary artery smooth muscle cells; actives raise or lower the signal;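 also: SAA protein level quantified by ELISA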
[18] = BSK_CASM3C_SRB: Viability Assessment in the BioMAP Diversity Plus: CASM3C Assay (AID 2283050); details: primary human coronary artery smooth muscle cells
[19] = read-out: Thrombomodulin, THBD (gene 7056); assay: BSK_CASM3C_Thrombomodulin: BioMAP Diversity Plus: CASM3C Assay for Thrombomodulin Biomarker Activity (AID 2283051); details: primary human coronary artery smooth muscle cells; actives raise or lower the signal;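 also: thrombomodulin protein level measured by ELISA 24 h after dosing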
[20] = read-out: Tissue plasminogen activator (tPA), PLAT (gene 5327); assay: BSK_BE3C_tPA: BioMAP Diversity Plus: BE3C Assay for Tissue plasminogen activator (tPA) Biomarker Activity (AID 2283041); details: primary human bronchial epithelial cells; actives raise or lower the signal;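 also: tPA level quantified by ELISA one day after compound addition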
How it was run: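 Primary human bronchial epithelial cells in the BE3C system, exposed to compound for 24 h. tPA was quantified by ELISA; DMSO served as baseline, with gain or loss of signal fitted. Cytotoxicity checked in parallel cultures by SRB total-protein staining.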

Measured: AC50

O=[N+]([O-])c1ccc(Nc2ccccc2)cc1
not listed: [20]
inactive: all other assays above

C#CCOC(=O)/C=C(C)/C=C/CC(C)CCCC(C)C (configuration not stated)
active: [2] 26.4 µM | [3] 1.32 µM | [11] 3.97 µM
not listed: [20]
inactive: all other assays above

O=S(=O)(c1ccc(Cl)cc1)c1cc(Cl)c(Cl)cc1Cl
active: [2] 20 µM | [3] 28.6 µM | [19] 8.36 µM
not listed: [20]
inactive: all other assays above

O=C(CCl)NCO
not listed: [20]
inactive: all other assays above

c1ccc(-c2cccc(-c3ccccc3)c2)cc1
active: [1] 20 µM | [2] 14 µM | [3] 14.4 µM | [18] 33.5 µM | [19] 20 µM
not listed: [20]
inactive: all other assays above

O=C(O)COc1cc(Cl)c(Cl)cc1Cl
not listed: [20]
inactive: all other assays above

O=C(N[C@H]1CN2CCC1CC2)c1ccc2c(c1)OCCO2
not listed: [20]
inactive: all other assays above

COCC(=O)N(c1c(C)cccc1C)[C@H](C)C(=O)OC
not listed: [20]
inactive: all other assays above

CCC(C)(C#N)N=NC(C)(C#N)CC (configuration not stated)
active: [12] 0.016 µM
not listed: [20]
inactive: all other assays above

CCOP(=S)(OCC)OP(=S)(OCC)OCC
active: [2] 33 µM | [15] 29 µM
not listed: [20]
inactive: all other assays above

CCOC(=O)CC(=O)CCl
active: [1] 20 µM | [2] 20 µM | [3] 20 µM | [5] 5.96 µM | [7] 4.09 µM | [9] 28.8 µM | [11] 8.67 µM | [12] 20 µM | [15] 26.3 µM | [16] 31.6 µM | [18] 25.7 µM
inactive: [4] | [6] | [8] | [10] | [13] | [14] | [17] | [19]

N#CCCC(Br)(C#N)CBr (configuration not stated)
active: [1] 27.9 µM | [2] 7.87 µM | [3] 28.1 µM | [4] 36.8 µM | [5] 20 µM | [6] 20 µM | [7] 20 µM | [8] 20 µM | [9] 20 µM | [10] 20 µM | [11] 8.75 µM | [12] 20 µM | [13] 12.2 µM | [14] 20 µM | [15] 3.93 µM | [16] 33.8 µM | [17] 11.8 µM | [18] 20 µM | [19] 20 µM

CCCCCCCCCCCCN(C)C
active: [13] 26.7 µM
not listed: [20]
inactive: all other assays above

CC(C)(C)c1ccccc1O
not listed: [20]
inactive: all other assays above

CCOC(=O)CCN(SN(C)C(=O)Oc1cccc2c1OC(C)(C)C2)C(C)C
active: [2] 31 µM | [3] 14.1 µM | [11] 12.2 µM | [12] 20 µM | [15] 20 µM
not listed: [20]
inactive: all other assays above

Cc1cc(C(C)(C)c2ccc(O)c(C)c2)ccc1O
active: [1] 10 µM | [2] 16.8 µM | [3] 10 µM | [5] 10 µM | [6] 10 µM | [8] 3.66 µM | [9] 10 µM | [11] 17.4 µM | [12] 15.2 µM | [15] 15.7 µM | [17] 17 µM | [18] 14.9 µM | [19] 3.01 µM
inactive: [4] | [7] | [10] | [13] | [14] | [16]

O=C(O)C1(c2ccc3c(c2)OC[C@H](Cc2ccc(-c4ccccc4)cc2)[C@H]3O)CCCC1
active: [1] 7.34 µM | [3] 5.91 µM | [4] 19.9 µM | [5] 13 µM | [6] 12.4 µM | [7] 13.8 µM | [8] 14.1 µM | [11] 25 µM | [15] 33.3 µM
not listed: [20]
inactive: all other assays above

OCCCCO
not listed: [5]
inactive: all other assays above
